The list is not random: actives were taken first. Their share in the collection is about 3.9%.
aSyn 5UTR inh – MLPCN primary screen, SNCA 5' untranslated region; alpha-synuclein 5'UTR reporter, inhibitor activity; actives 0.82% (n = 300,000); inhibition, % (tested at 7.5 µM); in the data active = inhibition above about 60%;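 note: H4 neuroglioblastoma cells stably carrying SNCA 5'UTR luciferase fusion; 0% = DMSO wells and 100% = positive control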
HIF-2a block – HIF-2a inhibition | 786-0 RCC cells HIF-2a reporter, luciferase luminescence, overnight | inhibition, % at 18.8 µM | actives 0.72% (n = 360,000) | AID 624352;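 active = inhibition of the luminescence signal of 40% or more relative to plate controls, in a single-dose primary screen at 18.75 µM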
TROY signal inh – TROY signaling inhibition | actives 0.98% (n = 360,000) | inhibition, % at 10 µM | Q293 LMP1-TROYcd NF-kB luciferase reporter, 4 h;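 active = compounds whose plate-normalised and pattern-corrected inhibition of the luciferase reporter signal at the single screening dose is 50% or more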
C8 TRAIL sens – sensitizes caspase-8 expressing cells to TRAIL; AID 624354; NB7+C8 cells + TRAIL, ATPlite viability luminescence; actives 1% (n = 360,000); inhibition (viability loss, TRAIL sensitization), % at 10 µM;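 active = compounds causing at least 50% loss of cell viability in the single-dose screen, relative to plate controls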
TWEAK Fn14 block – inhibitors of TWEAK-Fn14 interaction signaling. TWEAK-stimulated Fn14 reporter cells, luciferase luminescence, 8 h. inhibition, % at 10 µM. actives 2% (n = 360,000); in the data active = inhibition above about 50%
HSP90 refold inh – HSP90 refolding inhibition in rabbit reticulocyte lysate. luciferase refolding luminescence, 3 h. inhibition, % at 5.6 µM. actives 0.91% (n = 290,000);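 active = inhibition above the screen-wide mean plus 3 SD, computed separately per campaign, cut at about 16% in these data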;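 note: 0% = DMSO wells and 100% = 60 µM geldanamycin wells; inhibitors lower the luminescence because luciferase stays unfolded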
Mdm2-MdmX confirm – confirmation of inhibitors of human Mdm2/MdmX interaction, set 2 | shares compounds with HIF-2a block | SaOS-2 split-luciferase Mdm2/MdmX complementation, luminescence | inhibition, % at 8 µM | actives 99% (n = 740) | AID 504601;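 active = mean inhibition of the luminescence signal across two replicates at or above 26 percent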
Target sequence (O15151 whole entry, looked up): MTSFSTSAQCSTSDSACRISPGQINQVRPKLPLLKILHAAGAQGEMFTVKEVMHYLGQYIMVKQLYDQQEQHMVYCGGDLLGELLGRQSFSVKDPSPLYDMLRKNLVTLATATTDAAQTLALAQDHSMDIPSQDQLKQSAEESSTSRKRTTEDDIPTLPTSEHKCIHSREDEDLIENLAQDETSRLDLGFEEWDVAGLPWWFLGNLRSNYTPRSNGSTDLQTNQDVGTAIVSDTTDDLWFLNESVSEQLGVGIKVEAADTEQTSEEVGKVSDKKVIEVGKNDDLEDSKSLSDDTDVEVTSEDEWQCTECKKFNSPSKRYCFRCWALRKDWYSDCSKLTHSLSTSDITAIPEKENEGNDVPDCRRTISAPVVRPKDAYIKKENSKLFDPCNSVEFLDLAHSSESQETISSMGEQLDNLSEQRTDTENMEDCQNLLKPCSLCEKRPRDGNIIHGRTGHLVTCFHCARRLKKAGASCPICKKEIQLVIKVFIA
Target sequence (Q00987 whole entry, looked up): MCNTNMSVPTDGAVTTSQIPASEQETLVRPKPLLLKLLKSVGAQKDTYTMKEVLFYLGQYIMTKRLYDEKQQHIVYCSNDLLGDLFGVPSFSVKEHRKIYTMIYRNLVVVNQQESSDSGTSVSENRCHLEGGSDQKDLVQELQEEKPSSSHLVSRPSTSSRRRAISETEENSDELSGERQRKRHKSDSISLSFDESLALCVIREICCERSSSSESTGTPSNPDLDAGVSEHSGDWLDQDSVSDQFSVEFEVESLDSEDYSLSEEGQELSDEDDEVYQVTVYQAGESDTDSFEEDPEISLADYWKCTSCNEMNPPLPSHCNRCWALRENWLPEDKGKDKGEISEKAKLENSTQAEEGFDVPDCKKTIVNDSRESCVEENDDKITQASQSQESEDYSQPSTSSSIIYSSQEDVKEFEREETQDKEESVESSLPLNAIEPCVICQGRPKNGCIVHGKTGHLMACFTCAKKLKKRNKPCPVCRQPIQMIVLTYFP
HIF-2a inh conf – HIF-2a inhibition, single concentration confirmation. actives 56% (n = 1,800). inhibition, % at 18.8 µM. shares compounds with HIF-2a block. 786-0 RCC cells, HIF-2a luciferase reporter luminescence, overnight;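 active = mean inhibition across four replicates of at least 40 percent at the single tested concentration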
HIF-1a counter – HIF-1a inhibition counter-screen for HIF-2a hits; actives 72% (n = 1,800); inhibition, % at 18.8 µM; MiaPaCa-2 HIF-1a luciferase reporter, desferoxamine, overnight; shares compounds with HIF-2a block;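 active = mean inhibition of the reporter signal across four replicates at the single tested dose of 50% or more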
Numbers without * were called inactive.

How did CC(=O)N1CCOc2ccc(S(=O)(=O)NCc3ccc(Cl)cc3)cc21 do in these assays?
aSyn 5UTR inh: -21.3; HIF-2a block: 13.6; TROY signal inh: -7.3; C8 TRAIL sens: 14.3; TWEAK Fn14 block: 1.8; HSP90 refold inh: -5.6

How did Cn1c(SC2=CS(=O)(=O)c3ccccc32)nc2ccccc21 do in these assays?
aSyn 5UTR inh: -28.8; HIF-2a block: 90.8*; TROY signal inh: 55.9*; C8 TRAIL sens: 21.8; TWEAK Fn14 block: 87.7*; HSP90 refold inh: -0.3; HIF-2a inh conf: -9.1; HIF-1a counter: 77.0*

How did COc1cccc(C(=O)C(C#N)=C(SC)SC)c1 do in these assays?
aSyn 5UTR inh: -47.4; HIF-2a block: 79.7*; TROY signal inh: -7.2; C8 TRAIL sens: 45.1; TWEAK Fn14 block: -80.5; HSP90 refold inh: 0.0; HIF-2a inh conf: 90.6*; HIF-1a counter: 28.8

What do the screens show for `O=S(=O)(c1ccc(F)cc1)c1snnc1-c1ccccc1`?
aSyn 5UTR inh: -75.5; HIF-2a block: 40.5*; TROY signal inh: 27.2; C8 TRAIL sens: -22.7; TWEAK Fn14 block: 63.5*; HSP90 refold inh: 6.2; HIF-2a inh conf: 13.1; HIF-1a counter: 10.6

How did Nc1ccccc1SC(CC(=O)c1ccccc1)c1ccccc1 (stereo not drawn) do in these assays?
HIF-2a block: -102.6; TROY signal inh: -47.0; C8 TRAIL sens: 7.6; TWEAK Fn14 block: 1.1

How did Oc1ccc(Nc2nc(N3CCCC3)c3ccccc3n2)cc1 do in these assays?
aSyn 5UTR inh: inactive; HIF-2a block: 45.7*; TROY signal inh: -22.6; C8 TRAIL sens: 25.4; TWEAK Fn14 block: -149.9; HSP90 refold inh: 1.3; HIF-2a inh conf: 34.7; HIF-1a counter: 104.3*

What do the screens show for `COCCNc1nc(NCc2ccc(C(C)C)cc2)c2sccc2n1`?
HIF-2a block: -7.2; TROY signal inh: 38.3; C8 TRAIL sens: 24.5; TWEAK Fn14 block: 40.8

How did Nc1ccc(C(=O)n2c3ccccc3c3ccccc32)cc1 do in these assays?
aSyn 5UTR inh: 116.7*; HIF-2a block: 77.9*; TROY signal inh: 51.3*; C8 TRAIL sens: -4.2; TWEAK Fn14 block: 36.6; HSP90 refold inh: -3.5; HIF-2a inh conf: 91.8*; HIF-1a counter: 85.0*

How did CCC1(OC(=O)CN(C)C)C(=O)OCc2c1cc1n(c2=O)Cc2cc3c(N)cccc3nc2-1 (stereo not drawn) do in these assays?
HIF-2a block: 13.2; TROY signal inh: -9.0; C8 TRAIL sens: 25.7; TWEAK Fn14 block: -31.2

What do the screens show for `CCC(=O)c1ccc(OC(=O)C2CCN(C3=NS(=O)(=O)c4ccccc43)CC2)cc1`?
HIF-2a block: -1.4; TROY signal inh: -15.2; C8 TRAIL sens: 3.3; TWEAK Fn14 block: -4.2

Results for C=CS(=O)(=O)N(Cc1ccccc1Br)[C@H](CO)CC(C)C ?
HIF-2a block: 41.1*; TROY signal inh: 11.7; C8 TRAIL sens: -6.0; TWEAK Fn14 block: 38.1; HIF-2a inh conf: 21.8; HIF-1a counter: 27.1

Results for Cc1ccc(S(=O)(=O)Nc2cccc3cccnc23)cc1 ?
aSyn 5UTR inh: 63.4*; HIF-2a block: 81.3*; TROY signal inh: 79.5*; C8 TRAIL sens: 18.8; TWEAK Fn14 block: 106.9*; HSP90 refold inh: 3.6; Mdm2-MdmX confirm: 103.2*; HIF-2a inh conf: 65.9*; HIF-1a counter: -178.8

What do the screens show for `COc1ccc(-c2c(-c3ccccc3)c(C(=O)C(=O)NCCCN(C)C)n3ccc4cc(OC)c(OC)cc4c23)cc1OC`?
aSyn 5UTR inh: -4.0; HIF-2a block: 88.4*; TROY signal inh: -31.5; C8 TRAIL sens: -13.7; TWEAK Fn14 block: -45.7; HSP90 refold inh: 0.6; HIF-2a inh conf: 6.3; HIF-1a counter: 100.6*

What do the screens show for `CC(/C=C1\SC(=O)N(CCCC(=O)O)C1=O)=C\c1ccccc1`?
aSyn 5UTR inh: 102.5*; HIF-2a block: 91.1*; TROY signal inh: 87.0*; C8 TRAIL sens: 12.2; TWEAK Fn14 block: 104.2*; HSP90 refold inh: 37.3*; HIF-2a inh conf: 98.8*; HIF-1a counter: 101.0*

What do the screens show for `CCCCC(=O)NC(c1ccccc1)c1ccc2cccnc2c1O` (stereo not drawn)?
aSyn 5UTR inh: 67.9*; HIF-2a block: 0.1; TROY signal inh: 11.1; C8 TRAIL sens: 32.5; TWEAK Fn14 block: 20.3; HSP90 refold inh: 15.9; Mdm2-MdmX confirm: 86.6*

Results for CC1=Nn2c(nnc2-c2ccc(F)cc2)SC1 ?
aSyn 5UTR inh: -9.2; HIF-2a block: 7.6; TROY signal inh: -10.8; C8 TRAIL sens: -1.7; TWEAK Fn14 block: -8.7; HSP90 refold inh: 2.4

Results for C=CS(=O)(=O)c1sc(Cl)c(N2CCOCC2)c1[N+](=O)[O-] ?
aSyn 5UTR inh: -56.4; HIF-2a block: 65.8*; TROY signal inh: 33.9; C8 TRAIL sens: -9.3; TWEAK Fn14 block: 31.3; HSP90 refold inh: 5.1; HIF-2a inh conf: 75.0*; HIF-1a counter: -3.4

What do the screens show for `O=C(CN(c1ccc(Br)cc1)S(=O)(=O)c1ccc(Cl)c([N+](=O)[O-])c1)NCC1CCCO1` (stereo not drawn)?
HIF-2a block: 86.4*; TROY signal inh: 13.4; C8 TRAIL sens: 44.3; TWEAK Fn14 block: 54.9*; HIF-2a inh conf: 32.0; HIF-1a counter: 103.0*

How did COc1ccc(/C=C2\N=C(SC)N(c3ccccc3OC)C2=O)cc1 do in these assays?
aSyn 5UTR inh: -66.3; HIF-2a block: -86.4; TROY signal inh: 5.8; C8 TRAIL sens: 15.8; TWEAK Fn14 block: -23.6; HSP90 refold inh: 1.9; Mdm2-MdmX confirm: 100.0*

Results for CNC(=O)c1nn(C)c(=O)[nH]c1=O ?
HIF-2a block: 9.8; TROY signal inh: 15.3; C8 TRAIL sens: -7.3; TWEAK Fn14 block: 5.7

Results for OCCCNc1cc(-c2ccnc(Nc3cccc(Cl)c3)n2)ccn1 ?
aSyn 5UTR inh: 109.7*; HIF-2a block: -23.8; TROY signal inh: 58.8*; C8 TRAIL sens: 33.4; TWEAK Fn14 block: 96.8*; Mdm2-MdmX confirm: 103.0*

Results for COC(=O)C[C@H]1C[C@H]2c3cc(NC(=O)Nc4ccc(F)cc4)ccc3O[C@H]2[C@@H](CO)O1 ?
HIF-2a block: -4.8; TROY signal inh: -1.7; C8 TRAIL sens: 13.1; TWEAK Fn14 block: -2.7

What do the screens show for `COC(=O)Cc1ccc(NC(=S)N2CCCC(C)C2)cc1` (stereo not drawn)?
aSyn 5UTR inh: -19.0; HIF-2a block: 23.3; TROY signal inh: 2.5; C8 TRAIL sens: -5.4; TWEAK Fn14 block: -9.4; HSP90 refold inh: 0.4

Assay outcomes from PubChem BioAssay.
